Experimental data taken from PubChem BioAssay AID1159580 (chemical genetic matrix, 2015).
Screen size: about 5,500 compounds; about 2,000 (36%) were called active. Not shown: some 18% with an inconclusive outcome. No stated cut-off is given here; in the data, active means normalized growth mostly below about 0.91 (no sharp cut-off); inconclusive means no clear call, values can overlap the other calls; inactive means mostly above about 0.92. Some of the results follow.

Test: chemical genetic growth profiling, strain panel (AID 1159580);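 further: tested at 20 µM; growth read once vehicle control cultures reached saturation at 30 °C; 1 = growth at the plate median or of vehicle wells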
Conditions: growth OD

Measured: normalized growth

NC[C@@H]1O[C@H](O[C@@H]2[C@@H](CO)OC(O[C@@H]3[C@@H](O)[C@H](N)C[C@H](N)[C@H]3OC3O[C@H](CN)[C@@H](O)[C@H](O)[C@H]3N)[C@@H]2O)[C@H](N)[C@@H](O)[C@@H]1O (some centres not stated)
inactive: S. cerevisiae deletion strains, locus YJR075W, strain HOC1, stronger effect = lower value 1.02 | S. cerevisiae deletion strains, locus YKL009W, strain mrt4, stronger effect = lower value 1.06 | S. cerevisiae deletion strains, locus YKL068W, stronger effect = lower value 1.01 | S. cerevisiae deletion strains, locus YKL085W, strain MDH1 (second series), stronger effect = lower value 1.01 | S. cerevisiae deletion strains, locus YKL085W, strain MDH1, stronger effect = lower value 1.01 | S. cerevisiae deletion strains, locus YKL160W, strain elf1, stronger effect = lower value 1.02 | S. cerevisiae deletion strains, locus YKL190W, strain CNB1, stronger effect = lower value 1 | S. cerevisiae deletion strains, locus YKR001C, strain vps1, stronger effect = lower value 1.04 | S. cerevisiae deletion strains, locus YKR026C, strain gcn3, stronger effect = lower value 1.03 | S. cerevisiae deletion strains, locus YKR091W, strain srl3, stronger effect = lower value 1.02 | S. cerevisiae deletion strains, locus YLL001W, strain dnm1, stronger effect = lower value 1.06 | S. cerevisiae deletion strains, locus YLL026W, stronger effect = lower value 1.02 | S. cerevisiae deletion strains, locus YLL041C, strain sdh2, stronger effect = lower value 1.02 | S. cerevisiae deletion strains, locus YLR027C, strain aat2, stronger effect = lower value 1.01 | S. cerevisiae deletion strains, locus YLR039C, strain RIC1, stronger effect = lower value 0.973 | S. cerevisiae deletion strains, locus YLR058C, strain SHM2, stronger effect = lower value 1 | S. cerevisiae deletion strains, locus YLR102C, strain apc9, stronger effect = lower value 1.02 | S. cerevisiae deletion strains, locus YLR113W, strain HOG1, stronger effect = lower value 0.981 | S. cerevisiae deletion strains, locus YLR221C, strain rsa3, stronger effect = lower value 1.04 | S. cerevisiae deletion strains, locus YLR258W, strain gsy2, stronger effect = lower value 1.01 | S. cerevisiae deletion strains, locus YLR262C, strain YPT6 (second series), stronger effect = lower value 1.03 | S. cerevisiae deletion strains, locus YLR262C, strain YPT6, stronger effect = lower value 1.02 | S. cerevisiae deletion strains, locus YLR268W, strain sec22, stronger effect = lower value 1.05 | S. cerevisiae deletion strains, locus YLR320W, strain mms22, stronger effect = lower value 1.05 | S. cerevisiae deletion strains, locus YLR330W, strain CHS5, stronger effect = lower value 0.996 | S. cerevisiae deletion strains, locus YLR342W, strain FKS1 (second series), stronger effect = lower value 1.03 | S. cerevisiae deletion strains, locus YLR342W, strain FKS1, stronger effect = lower value 1.03 | S. cerevisiae deletion strains, locus YLR357W, strain rsc2, stronger effect = lower value 1.04 | S. cerevisiae deletion strains, locus YLR370C, strain arc18, stronger effect = lower value 1.04 | S. cerevisiae deletion strains, locus YLR371W, strain rom2, stronger effect = lower value 1.02 | S. cerevisiae deletion strains, locus YLR384C, strain iki3, stronger effect = lower value 1.03 | S. cerevisiae deletion strains, locus YLR418C, strain cdc73, stronger effect = lower value 1.04 | S. cerevisiae deletion strains, locus YML016C, strain PPZ1, stronger effect = lower value 1.01 | S. cerevisiae deletion strains, locus YML032C, strain rad52, stronger effect = lower value 1.02 | S. cerevisiae deletion strains, locus YML120C, strain ndi1, stronger effect = lower value 1.05 | S. cerevisiae deletion strains, locus YML124C, strain tub3, stronger effect = lower value 1.01 | S. cerevisiae deletion strains, locus YMR058W, strain fet3, stronger effect = lower value 1.03 | S. cerevisiae deletion strains, locus YMR078C, strain ctf18, stronger effect = lower value 1.04 | S. cerevisiae deletion strains, locus YMR125W, strain sto1, stronger effect = lower value 1.04 | S. cerevisiae deletion strains, locus YMR129W, stronger effect = lower value 1.02 | S. cerevisiae deletion strains, locus YMR205C, strain PFK2, stronger effect = lower value 1.03 | S. cerevisiae deletion strains, locus YMR223W, strain ubp8, stronger effect = lower value 1 | S. cerevisiae deletion strains, locus YMR231W, strain pep5, stronger effect = lower value 1.03 | S. cerevisiae deletion strains, locus YMR263W, strain SAP30, stronger effect = lower value 1.01 | S. cerevisiae deletion strains, locus YMR307W, strain GAS1, stronger effect = lower value 1.1 | S. cerevisiae deletion strains, locus YNL067W, strain RPL9B, stronger effect = lower value 1.02 | S. cerevisiae deletion strains, locus YNL071W, strain lat1, stronger effect = lower value 1.03 | S. cerevisiae deletion strains, locus YNL128W, strain TEP1, stronger effect = lower value 1.02 | S. cerevisiae deletion strains, locus YNL153C, strain GIM3, stronger effect = lower value 1 | S. cerevisiae deletion strains, locus YNL183C, strain NPR1, stronger effect = lower value 0.944 | S. cerevisiae deletion strains, locus YNL209W, strain ssb2, stronger effect = lower value 1.03 | S. cerevisiae deletion strains, locus YNL233W, strain BNI4, stronger effect = lower value 0.985 | S. cerevisiae deletion strains, locus YNL248C, strain rpa49, stronger effect = lower value 0.992 | S. cerevisiae deletion strains, locus YNL250W, strain rad50, stronger effect = lower value 1 | S. cerevisiae deletion strains, locus YNL271C, strain bni1, stronger effect = lower value 1.02 | S. cerevisiae deletion strains, locus YNL298W, strain CLA4, stronger effect = lower value 1.01 | S. cerevisiae deletion strains, locus YNL307C, strain MCK1, stronger effect = lower value 1.02 | S. cerevisiae deletion strains, locus YNL322C, strain KRE1 (second series), stronger effect = lower value 1.04 | S. cerevisiae deletion strains, locus YNL322C, strain KRE1, stronger effect = lower value 0.997 | S. cerevisiae deletion strains, locus YNR049C, strain mso1, stronger effect = lower value 1.03 | S. cerevisiae deletion strains, locus YNR052C, strain pop2, stronger effect = lower value 1.01 | S. cerevisiae deletion strains, locus YOL006C, strain TOP1, stronger effect = lower value 0.979 | S. cerevisiae deletion strains, locus YOL012C, strain htz1 0.869 | S. cerevisiae deletion strains, locus YOL147C, strain pex11, stronger effect = lower value 1.01 | S. cerevisiae deletion strains, locus YOR001W, strain rrp6, stronger effect = lower value 0.982 | S. cerevisiae deletion strains, locus YOR061W, strain CKA2, stronger effect = lower value 1.01 | S. cerevisiae deletion strains, locus YOR069W, strain VPS5, stronger effect = lower value 1 | S. cerevisiae deletion strains, locus YOR070C, strain gyp1, stronger effect = lower value 1.03 | S. cerevisiae deletion strains, locus YOR080W, strain dia2, stronger effect = lower value 1.03 | S. cerevisiae deletion strains, locus YOR083W, strain WHI5, stronger effect = lower value 1.02 | S. cerevisiae deletion strains, locus YOR106W, strain vam3, stronger effect = lower value 1.04 | S. cerevisiae deletion strains, locus YOR136W, strain idh2, stronger effect = lower value 1.01 | S. cerevisiae deletion strains, locus YOR144C, strain elg1, stronger effect = lower value 1.02 | S. cerevisiae deletion strains, locus YOR184W, strain ser1, stronger effect = lower value 1.03 | S. cerevisiae deletion strains, locus YOR231W, strain MKK1, stronger effect = lower value 1.01 | S. cerevisiae deletion strains, locus YOR265W, strain rbl2, stronger effect = lower value 1.02 | S. cerevisiae deletion strains, locus YOR270C, strain vph1, stronger effect = lower value 1.06 | S. cerevisiae deletion strains, locus YOR290C, strain snf2, stronger effect = lower value 1.04 | S. cerevisiae deletion strains, locus YOR316C, strain cot1, stronger effect = lower value 1.03 | S. cerevisiae deletion strains, locus YPL051W, strain arl3, stronger effect = lower value 1.01 | S. cerevisiae deletion strains, locus YPL055C, strain LGE1, stronger effect = lower value 0.973 | S. cerevisiae deletion strains, locus YPL078C, strain atp4, stronger effect = lower value 1.01 | S. cerevisiae deletion strains, locus YPL106C, strain sse1, stronger effect = lower value 1.01 | S. cerevisiae deletion strains, locus YPL240C, strain hsp82, stronger effect = lower value 1.03 | S. cerevisiae deletion strains, locus YPL241C, strain CIN2, stronger effect = lower value 0.998 | S. cerevisiae deletion strains, locus YPL256C, strain CLN2, stronger effect = lower value 0.997 | S. cerevisiae deletion strains, locus YPR119W, strain clb2, stronger effect = lower value 1.02 | S. cerevisiae deletion strains, locus YPR141C, strain kar3, stronger effect = lower value 1.02 | S. cerevisiae deletion strains, locus YPR163C, strain tif3, stronger effect = lower value 1.03 | S. cerevisiae deletion strains, locus YPR167C, strain met16, stronger effect = lower value 1.02 | S. cerevisiae deletion strains, strain wtn01, stronger effect = lower value 1.03 | S. cerevisiae strains, strain wild type, stronger effect = lower value 1.01
